Screening data deposited in PubChem by National Center for Advancing Translational Sciences (NCATS).
Pf Dd2 growth = qHTS Primary assay for Inhibitors of Plasmodium falciparum Dd2 growth in vitro; P. falciparum Dd2 growth, SYBR Green, 72 h; Potency, µM (highest dose often 28.9 µM), hits mostly inhibitors; 4.3% of 120,000 active; AID 1347417, 2020; active = well fitted inhibition curve with a large enough effect; note: nearly all actives have a fitted effect of over 65% in size
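Infected erythrocytes (Dd2, 0.3% parasitemia, 2.5% hematocrit final) are added to compound in RPMI-1640/Albumax II medium, grown 72 h at 37C in low oxygen, then lysed with saponin/Triton-X containing SYBR Green and read by fluorescence.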
Of the large screens only hits and unclear results are named; the others gave an inactive call; ! = repeats disagree. Many of the other results were omitted from the sample, so hits are more common in it than they were.

Cc1noc(C)c1CC(=O)N1[C@H]2CC[C@@H]1c1cnc(-c3ccc(F)cc3)nc1C2	none
CCc1ncc(CN2CCCC23CCN(c2ccc(C(F)(F)F)cn2)CC3)cn1	Pf Dd2 growth 7.9µM
CCCN1C(=O)c2[nH]nc(-c3ccccc3O)c2C1c1cccc(OCc2ccccc2)c1 (stereo not drawn)	Pf Dd2 growth 4.5µM
O=C(NCc1ccc(C(F)(F)F)cc1)C1CCCN(c2cn[nH]c(=O)c2)C1 (stereo not drawn)	none
CCC(=O)C1=C(c2ccc(OC)c(OC)c2)N(C(=O)CC)n2c(CC)nnc2S1	Pf Dd2 growth 1.4µM
CCOc1ccc(C(=O)Nc2ccc3c(c2)CCC(=O)N3CC(C)C)cc1	none
O=C(Cn1cccc1-c1nc(-c2ccccc2)no1)Nc1cc(F)cc(F)c1	none
N#C/C(=C\c1ccc(-c2cccc(Cl)c2)o1)C(=O)Nc1cccc(C(F)(F)F)c1	none
COc1ccc(-n2nc(C3CCN(CCC(C)C)CC3)[nH]c2=O)cc1	none
O=C1C(OCC2CC2)C2(CCCCC2)N1C1CCN(Cc2ccncc2F)CC1 (stereo not drawn)	none
O=C(CCn1cccn1)N1CC(F)(F)C[C@H]1c1nc(C2CC2)no1	none
COc1ccc(-n2ncc(C(=O)NCCc3ccsc3)c2C2CCN(C(=O)OC(C)(C)C)CC2)cc1	none
Cc1ccc(NC(=O)/C(C#N)=C/c2ccccc2Cl)cc1C	none
O=c1[nH]c(N2CCOCC2)nc2c1CCN(Cc1ccc(F)c(Br)c1)CC2	none
CCCN(CC1CCOC1)C(=O)c1ccc(F)cc1F (stereo not drawn)	none
O=C(Nc1ccc([C@@H](O)[C@H]2COCC(=O)N2Cc2ccccn2)cc1)c1cnccn1	none
O=C(c1cccc(F)c1)N1CCCC(Nc2ccc(F)cc2)C1 (stereo not drawn)	none
CC(C)NC(=O)C1c2ccccc2C(=O)N(C2CCCC2)C12CCCC2 (stereo not drawn)	none
O=C1c2cnc(-c3ccoc3)nc2OCCN1Cc1ccc(F)cc1F	none
Cn1cc(CN2CCCC23CCN(c2ccnc4c(C(F)(F)F)cccc24)CC3)cn1	none
Cc1ccc(S(=O)(=O)NC[C@H]2OC[C@@H](N(C)C)[C@@H]2O)cc1	none
CC1(C)[C@H]2CC[C@@H](CN[S+](=O)([O-])c3ccccc3)[C@@H]1C2	Pf Dd2 growth 11µM
CN1[C@@H](CCC(=O)N2CC[C@@H](O)C2)CNC(=O)[C@@H]2[C@H]1CCN2Cc1csnn1	none
C[C@]1(O)CCN(C(=O)c2cccc(Oc3ccccc3)c2)C[C@@H]1O	none
N#Cc1cccc(CN[C@H]2[C@H](O)[C@H](O)C[C@@H]2c2cccnc2)c1	none
CC1CCC2(CC1)NC(=O)N(CC(=O)Nc1cccc(C(F)(F)F)c1)C2=O (stereo not drawn)	none
CC(C)C[C@@H]1N[C@H](C(=O)N2CCOCC2)Cc2cn(Cc3ccncc3)c3cccc1c23	Pf Dd2 growth 10µM
COc1ccccc1Nc1ncc2c(n1)CCN(Cc1ccc(C)s1)C2	none
COc1ccc(-n2nc(C)c([C@H]3C=C[C@@H](OC(=O)N[C@H](C)c4ccccc4)C3)c2C)cc1	Pf Dd2 growth 7.9µM
CC(C)C[C@@H]1N[C@H](C(=O)NCC2CC2)Cc2cn(Cc3cccnc3)c3cccc1c23	none
Cn1cc(CN2C[C@H](C(=O)Nc3ccccc3)C[C@@H]2c2cccc(C(F)(F)F)c2)cn1	none
COc1ccccc1Cn1c(-c2ccc(Cl)cc2)nc(C)c(CCO)c1=O	none
CCOc1cc(C2c3c(oc4ccccc4c3=O)C(=O)N2Cc2ccc(OC)cc2)ccc1O (stereo not drawn)	none
Cc1cnc(N2CC3CCC(C2)N3CC(F)(F)F)c([N+](=O)[O-])c1	none
COc1ccc(C2=C(C(C)=O)Sc3nnc(-c4ccc(Cl)cc4)n3N2C(C)=O)cc1OC	Pf Dd2 growth 1.4µM
COc1ccc(CCC(=O)NC2CCc3nn(C)c(=O)n3CC2)cc1OC (stereo not drawn)	none
CC(=O)NCC(=O)N1CCCn2cc(-c3ccccc3)nc21	none
Cn1cc(CN2C[C@H](C(=O)Nc3ccc(F)cc3)C[C@@H]2c2cccc(C(F)(F)F)c2)cn1	none
CCN1C(=O)Cc2cc(C(=O)NCCC(C)C)ccc21	none
COc1ccc(-c2nnc3n2N(C(C)=O)C(c2ccc(Cl)c(Cl)c2)=C(C(C)=O)S3)cc1	none
COc1ccc(-c2onc(C)c2C)cc1S(=O)(=O)NCc1ccc(Br)cc1	none
COc1ccc(F)cc1-c1ccccc1C=O	none
Fc1ccc(-c2ccc3ncc(Nc4ncccn4)n3n2)cc1	none
Fc1ccccc1CNC1(Cc2cc(-c3ccccn3)on2)COC1	none
O=C(OCc1ccccc1)N1CCCN(c2cc(C3CC(O)C3)ncn2)CC1 (stereo not drawn)	none
OC(c1nc(Nc2cccc(Cl)c2)n[nH]1)C1CC1 (stereo not drawn)	none
Cn1cncc1C(=O)N1CCCn2ccnc2C1c1ccccc1 (stereo not drawn)	none
CCOC(=O)N1CCN(C2CCCN(Cc3cc(C)ccc3-n3cccn3)C2)CC1 (stereo not drawn)	Pf Dd2 growth 10µM
Cc1nc(-c2cccs2)cc([C@H]2CN3CC[C@H]2C[C@@H]3CO)n1	Pf Dd2 growth 11µM
CC(C)NC(=O)C[C@@H]1C[C@H]2O[C@H](CNC3CCC(F)(F)CC3)[C@@H](O)[C@H]2O1	none
CN(Cc1ccccc1)Cc1cc(CC2(NCc3ccc(F)cc3)COC2)no1	none
CN1CCNc2cc(NCc3ccccc3)ncc2C1	none
CCC1=Nc2cc(C(=O)NCCC(C)C)ccc2Sc2ccc(Br)cc21	Pf Dd2 growth 13µM
COc1ccc(OC)c(CN2CCNc3cc(Nc4ccccc4)ncc3C2)c1	Pf Dd2 growth 3.55µM
Cc1ncsc1CN1CC(CO)C2(CCNCC2)C1 (stereo not drawn)	none
CN1CCCCCCN(Cc2ccc3[nH]ccc3c2)[C@H]2CCC[C@H]2C1=O	Pf Dd2 growth 2µM
COc1ccccc1NC(=O)N1CCc2cc(OC)c(OC)cc2C1CNC(=O)CC(C)C (stereo not drawn)	none
CCNC(=O)N1CCCC1c1noc(CCC(=O)NC2CC2)n1 (stereo not drawn)	none
CCn1cc(S(=O)(=O)N2CCC3(CC2)C(C(=O)O)CC(=O)N3C)c(C)n1 (stereo not drawn)	none
COCCOC1CCOC2(CCN(C(=O)Cc3c[nH]c4ccccc34)CC2)C1 (stereo not drawn)	Pf Dd2 growth 11µM
CCCN1C(=O)C(CC(=O)NC(C)CC)Sc2ncccc21 (stereo not drawn)	none
CC#CCn1cc2c3c(cccc31)[C@H](CC(C)C)N[C@H](C(=O)N1CCOCC1)C2	none
COCCNC(=O)c1ccc2c(c1)N(Cc1cc(C)ccc1C)C(=O)c1ccccc1S2=O (stereo not drawn)	none
Cc1ccc([S+](=O)([O-])NC[C@@H]2CC[C@H]3C[C@@H]2C3(C)C)cc1	none
CCOc1ccc2oc(=O)cc(CN3CCN(C(=O)c4ccc(OC)c(OC)c4)CC3)c2c1	none
CS(=O)(=O)N[C@H]1[C@H](O)[C@H](O)C[C@@H]1c1ccccc1	none
Cc1ccc(C)c(CN2C(=O)c3ccccc3S(=O)c3ccc(C(=O)NCCc4ccc(Cl)cc4)cc32)c1 (stereo not drawn)	Pf Dd2 growth 5µM
CCCN1C(=O)c2[nH]nc(-c3cccc(OC)c3)c2C1c1ccccn1 (stereo not drawn)	none
CN(Cc1ccccc1)Cc1cn([C@H]2CO[C@H]3[C@@H]2OC[C@@H]3NC(=O)NCc2ccccc2)nn1	none
